Screening data as filed in PubChem BioAssay.
MITF inh – MITF inhibitors, primary screen, biochemical, AlphaScreen, human | hit rate 0.91% among 650,000 | AlphaScreen MITF homodimerization, bead proximity signal | inhibition, % at 2.6 µM; in the data active = inhibition above about 50%;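 note: 0% = vehicle wells with protein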
Target sequence (O75030 whole entry, looked up): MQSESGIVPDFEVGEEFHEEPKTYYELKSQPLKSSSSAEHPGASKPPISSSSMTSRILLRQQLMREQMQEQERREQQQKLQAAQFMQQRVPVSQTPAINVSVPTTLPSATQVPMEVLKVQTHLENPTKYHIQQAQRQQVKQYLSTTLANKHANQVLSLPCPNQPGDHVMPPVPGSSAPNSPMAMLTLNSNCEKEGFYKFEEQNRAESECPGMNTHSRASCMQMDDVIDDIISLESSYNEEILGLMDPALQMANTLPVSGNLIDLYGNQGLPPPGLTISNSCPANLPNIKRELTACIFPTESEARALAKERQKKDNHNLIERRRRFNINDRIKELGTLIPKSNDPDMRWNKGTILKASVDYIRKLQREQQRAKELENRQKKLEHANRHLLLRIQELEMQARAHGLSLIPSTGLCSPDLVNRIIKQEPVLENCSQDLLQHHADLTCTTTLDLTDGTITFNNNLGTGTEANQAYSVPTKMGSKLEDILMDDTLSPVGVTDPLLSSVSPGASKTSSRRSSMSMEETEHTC
GPR151 ag – activators of human GPR151, primary screen, cell-based, PathHunter beta-arrestin, luminescence. PathHunter beta-arrestin GPR151 cells. activation, % at 11.2 µM. hit rate 1% among 650,000. AID 1508602, 2020; in the data active = activation above about 4.9%;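 note: 0% = median of compound wells and 100% = cells with positive control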
TEAD-YAP inh – TEAD-YAP interaction inhibition, primary screen, TEAD-YAP interaction inhibitor project, luminescence, HEK-TIYL cells; TEAD-Gal4/YAP UAS-luciferase luminescence; inhibition, % at 9.12 µM; hit rate 1.4% among 640,000; AID 1259422, 2018; in the data active = inhibition above about 32%;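 note: 0% = median of test compound wells and 100% = reference inhibitor wells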
FBW7 activator – FBW7 E3 ligase activators, primary screen, biochemical, AlphaScreen, human | F-box/WD repeat-containing protein 7 (Homo sapiens), Q969H0 | AlphaScreen FBW7–phospho-cyclin E peptide binding, activator screen | normalized activity (activation), % at 26.1 µM | hit rate 0.13% among 650,000 | AID 1259310, 2017; in the data active = normalized activity above about 1.9%;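 note: purified mutant Fbw7 with reduced substrate affinity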
GPR151 conf act – GPR151 activators, triplicate retest, confirmation, cell-based, PathHunter beta-arrestin, luminescence; GPR151 PathHunter beta-arrestin cells, 90 min; % of EA-reagent control over plate median; activation, % at 11.2 µM; 6,700 tested, under 10 active; shares compounds with GPR151 ag;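 active = mean percent activation across replicates above the confirmation screen cutoff of 4.91%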
GPR119 ag – GPR119 activators in beta-arrestin cells, counter-screen for GPR151 activator project, cell-based, PathHunter beta-arrestin, luminescence, triplicate. shares compounds with GPR151 ag. AID 1508611, 2020. hit rate 0.3% among 6,700. activation, % at 11.2 µM. 90 min; 0 = compound-well median, 100 = enzyme-acceptor control;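 active = mean percent activation in the counterscreen above 29.09%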;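 note: counterscreen on off-target GPR119 to flag nonselective hits from the GPR151 activator screen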
The depositor's hits bear a star; nt = not tested or not shown; ! = not active in a repeat. Hits are enriched below; roughly 3.4% of the tested compounds scored in any of these assays.

SMILES	MITF inh	GPR151 ag	TEAD-YAP inh	FBW7 activator	GPR151 conf act	GPR119 ag
CCOc1ccc(N(CC)C(=O)C(=O)Nc2ccc3nc4n(c(=O)c3c2)CCCCC4)cc1	12	11*	8	1	1	5
Cc1[nH]c(-c2ccc(F)cc2)cc1C(=O)N1CCOCC1	-8	5.8*	-12	0	0	0
CCCCOC(=O)c1ccc(NC(=O)COc2ccc(Cl)cc2Cl)cc1	11	0	8	0	nt	nt
CCc1sc(C(=O)NCc2ccccc2OC)cc1C	-4	5.5*	1	0	0	14
O=C(CCC(=O)Nc1ccccc1)NN=C1CCCCC1	-5	-1	5	0	nt	nt
COc1ccccc1C(=O)NC(=S)Nc1cccc(C(C)=O)c1	12	1	-32	0	nt	nt
CCNC(=O)N1CCC(n2nccc2NC(=O)Nc2ccccc2OC)CC1	2	-1	15	0	nt	nt
CNC(=O)c1ccsc1NC(=O)c1ccc(N(C)C)cc1	-9	1	8	0	nt	nt
O=[N+]([O-])c1ccccc1-c1cnn(-c2ccc(F)cc2F)c1	15	5.9*	-37	1	-2	-19
O=C(Nc1nnc(S(=O)(=O)N2CCc3ccccc32)s1)c1cccs1	-13	5.2*	-2	0	1	3
CC(CN1c2ccccc2Sc2ccccc21)N(C)C (centres undefined)	-7	7.4*!	-7	0	-1	-5
OC(COCc1ccc(Cl)cc1)CN1CCCC1 (centres undefined)	16	1	-9	0	nt	nt
O=C1N=C(N2CCOCC2)S/C1=C\c1c2ccccc2cc2ccccc12	15	1	5	0	nt	nt
Cc1ccc(-n2c(=S)sc3c(=O)n(-c4ccccc4C)c(SCC(=O)O)nc32)c(C)c1	-17	0	-3	0	nt	nt
Cc1nc(CNc2nncc(-c3ccc(Cl)cc3)n2)cs1	0	9.4*	-24	0	-1	3
O=C(Nn1c(=S)[nH]c2ccccc2c1=O)c1ccc(Br)cc1	8	-1	-4	0	nt	nt
O=C(CC1C(=O)NCCN1Cc1cccc(F)c1F)NC1CCCC1 (centres undefined)	6	0	-2	0	nt	nt
CC(=O)NS(=O)(=O)c1ccc(NC(=O)Nc2ccc(Cl)cc2)cc1	0	7.4*	2	0	-1	-3
COc1ccc(-c2noc(CCC(=O)N(C)c3ccccc3Cl)n2)cc1	4	-1	2	0	nt	nt
COc1ccc2nc(NC(=O)C34CCC(C)(C(=O)C3)C4(C)C)sc2c1 (centres undefined)	-4	9.1*	-11	0	0	-9
CC(=O)Nc1nnc(SCc2ccc(Br)cc2)s1	-11	-1	3	0	nt	nt
CCOC(=O)c1ccc(-n2c(C)nc(=O)c(-c3ccccc3)c2C)cc1	-3	7.8*	-3	0	0	12
COc1ccc([C@@H]2[C@@H](C(=O)c3ccccc3)N3c4ccccc4C=C[C@@H]3C2(C#N)C#N)cc1	0	-1	-4	0	nt	nt
Cc1c(Cl)cccc1NC(=O)c1cc(S(=O)(=O)N2CCc3ccccc3C2)ccc1F	-3	0	-1	0	nt	nt
CC(=O)C1=C(O)C(=O)N(CCO)C1c1ccccc1[N+](=O)[O-] (centres undefined)	-1	3	2	0	nt	nt
SMILES	MITF inh	GPR151 ag	TEAD-YAP inh	FBW7 activator	GPR151 conf act	GPR119 ag
O=C(C1CCCO1)N1CCC[C@H]1Cn1nc(-c2ccc3c(c2)OCCO3)ccc1=O (some centres undefined)	-3	-1	4	0	nt	nt
COc1ccccc1N=C1SC(CC(=O)Nc2cccc([N+](=O)[O-])c2)C(=O)N1C (centres undefined)	-3	14*	-6	0	-1	-7
CN(Cc1ccccc1)C(=O)Cn1ncc2ccsc2c1=O	-7	5.6*	-30	0	-1	-22
COC(=O)c1ccccc1NC(=O)CN(c1ccc(OC)cc1OC)S(C)(=O)=O	-1	9.5*	12	0	-1	0
O=C(Cn1c2ccccc2c(=O)c2ccccc21)N1CCCC1	-3	0	5	0	nt	nt
O=C(Cc1ccccc1)NCc1nnc(SCC(=O)N2N=C(c3cccs3)CC2c2ccc(F)cc2)n1-c1ccccc1 (centres undefined)	10	-1	10	0	nt	nt
CCN1/C(=C\C=C(/C)C=O)Sc2ccccc21	8	3	11	0	nt	nt
O=C(CCCCCn1c(=S)[nH]c2ccsc2c1=O)NCCc1ccc(Cl)cc1	-10	3	-6	0	nt	nt
CC(C)c1ccc(NC(=O)c2cc(S(=O)(=O)NCCc3ccccc3)ccc2F)cc1	4	5.8*	13	0	-1	-12
O=C(O)C1CC1C(=O)N1CCCC1c1nc(-c2ccc(F)cc2)c2ccccn12 (centres undefined)	-2	1	-4	0	nt	nt
O=C(CN1CCN(Cc2ccccc2)CC1)NCC1COc2ccccc2O1 (centres undefined)	-8	9.2*	4	0	0	-8
O=C(NCCc1nc(-c2ccncc2)n[nH]1)C1(c2ccccc2)CCCC1	4	5.9*	5	0	0	6
Cc1ccc(-n2[nH]c(C)c(C=Nc3cccc(C(=O)O)c3)c2=O)cc1	15	5.4*!	-12	0	0	0
O=C(O)CCCCCN1C(=O)/C(=C/c2ccc(O)cc2)SC1=S	8	-8	31	0	nt	nt
COc1ccc(-c2c3c(=O)n(C)c(=O)n(C)c3cn2-c2cc(C)ccc2O)cc1	13	5.4*	-10	0	0	11
CCCOc1ccc(/C(O)=C2/C(=O)C(=O)N(CCN(CC)CC)C2c2ccc(C)cc2)cc1C (centres undefined)	9	-1	3	0	nt	nt
CC1CN(CCC(=O)NCc2nc(-c3ccccc3)cs2)Cc2ccccc2O1 (centres undefined)	4	1	-2	0	nt	nt
O=C(Nc1nncs1)c1cccc(Br)c1	0	2	-15	0	nt	nt
CCc1ccc(OCC(=O)Nc2ccc(C(=O)OCCOC)cc2)cc1	14	-1	6	0	nt	nt
COc1c(Cl)cc(Cl)cc1C(=O)Nc1ccc(I)cn1	4	1	-6	0	nt	nt
COC(=O)C1CC(=O)N(C)C12CCN(C/C=C/c1ccc(O)c(OC)c1)CC2 (centres undefined)	8	-1	7	0	nt	nt
COc1ccc(-n2nc3c(c2NC(=O)c2c(F)cccc2F)CS(=O)(=O)C3)cc1	17	7.1*	1	1	5	9
O=C(NC1(C(F)(F)F)NC(=O)N(c2ccc(F)cc2)C1=O)c1ccncc1 (centres undefined)	-2	13*	5	0	1	7
